From the supplement of paper PMC6555819 come the findings set out here.

The test system of the first assay is RXRa homodimer (NR concentration 180 nM). Nature of the assay: PBM binding z-score (relative to random genomic background probes); higher = stronger binding; sequences stand for … in GC…GCGATTGACAGCGTAGAATGAAGG
An outline of the steps:
(§1)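 Random background probes are the reference for binding z-scores. These scores derive from regression-normalized fluorescence on custom Agilent 4×180K protein-binding microarrays incubated 1 h with ligand-free nuclear receptor dimers. Binding was detected with antibodies against each partner (one per run).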
CCTACTGGGCCATTCAGAGGTAATTGATCATATG: the PBM binding z-score was -0.244.

Consider TCAATTAGTTGATTAGGGCAACCGAAACAGCGGA, for which the PBM binding z-score amounted to 0.591.

The sequence GCTTGTAGGTCAAGGTTAAGAAAGACTAAGCTAA yielded a PBM binding z-score of 4.8.

CCGAGTAGGTTATGGTGCATTCAGGCAACGGTGA returned a PBM binding z-score of 0.5.

The sequence ACACGGAGGACAAAGGTCAGAGCTACGCCAGTGA gave a PBM binding z-score of 5.15.

In the case of GCTTATAGGTAATACAAGGTGAAAGTCCGATTGT, the PBM binding z-score is 0.772.

TGATTGAGGTTATAAGATCAGGGAACGTTGCAAA: the PBM binding z-score stood at 2.06.

Regarding GTACCAAGGTGAATAGGTCGTTAATGAGTAGGCG, the PBM binding z-score turned out to be 1.7.

TCTATTAGTTGATTACGGCAACCGAAACAGCGGA had a PBM binding z-score of 0.521.

AGTCAAAGTTCATCTAGATAACGTAAGATATGCT came in with a PBM binding z-score of 4.56.

In turn, AGAATGAGGTTACCAAAGATCAGGGCAACGCTTG came in with a PBM binding z-score of 2.77.

For TCTAGTTGGTCAGAGGTCACACACTCGAAATGCG, the PBM binding z-score stood at 6.47.

ATCGAAAGGTCGAGGGTGAGTATACCCACCCGAA returned a PBM binding z-score of 4.59.

In turn, TAGCCTTGGTCATGCGGGCCAGTATAGTGTCGGC showed a PBM binding z-score of -0.29.

On to TATATAGGGTCAAAGGCCAGAGTACGAATGTCGA, for which the PBM binding z-score is 6.74.

With ATCTCTTGGTAAAAGTTCAGTGAATCCCGAGGAT, the PBM binding z-score came out at 1.02.

As to GCCACTGGGGCAAAGCAGGTTACCATAAGGTTGG, the PBM binding z-score amounted to 0.287.

A further assay has as its system THRa:RXRa (NR concentration 90 nM, RXRa partner concentration 90 nM). The assay is described as above. An outline of the steps:
as §1
As for TCATATAGGTAAAGGTGAAAGCCGAACGATATGA, the PBM binding z-score turned out to be 1.47.

ATATGTAGGTTACAACCGGGTCATTCAGGCTATG: the PBM binding z-score was 3.73.

Turning to CCTAGTCGGTCAAGGTCACACACGCTATAGGTAC, the PBM binding z-score stood at 4.26.

Sequence CCTACTGGGCCAAAGTCATTGATCAGTCAAAGCA yielded a PBM binding z-score of -0.226.

Regarding CCTCGGAGGACAACAGGAGGTCAGAACTGCCAGA, the PBM binding z-score came to 2.59.

In turn, GCTCGGAGGTCAAGGTCAGAGCTTTGTCCGTAGA yielded a PBM binding z-score of 4.24.

Turning to ACTAGCAGGCCAAGGGTCACTCAGGATTAGTCCG, the PBM binding z-score is 2.7.

As to ATCGATAGGTCGTGAGGTGAGTATACAGAAAGGC, the PBM binding z-score was 2.47.

For CAAACTAGGTCAAAGGTCAAAGTCGAGCCAACCA, the PBM binding z-score stood at 4.74.

CCAGACAGGTGAATGGTAACTCAGTCTGGTACGC returned a PBM binding z-score of -0.333.

TGAATGAGGTTATAAGATCATGGAACGTTGCAAA had a PBM binding z-score of 1.71.

TCTCGGAGGACACGAAGGTCAGAGCATTCCAGAG yielded a PBM binding z-score of 2.87.

On to GCTAGTTGGTCAGTAAAAGGACACACACCGGTCG, for which the PBM binding z-score stood at 0.856.

On to TAGCCTAGGTCATCGGGCCAGTATAGTACGCATC, for which the PBM binding z-score came to 2.96.

CGAACTAGATCATTGACAGGACAGTGAATAGTAA: the PBM binding z-score worked out at 0.239.

Turning to TCTATTAGTTGATGGGCAACCGACGAGTCCGTTT, the PBM binding z-score is -0.425.

Sequence CGAACTAGGTCATTGACAGGACAGTCAATAGTAA came in with a PBM binding z-score of 2.83.

For the sequence CGAACAAGGTCAAGGACAGTGAATCTCCGCACGC, the PBM binding z-score stood at 4.03.

In the case of TCTCGGAGGACACGAAAGGTCAGAGCTCGACATC, the PBM binding z-score worked out at 3.52.

In turn, TCTGCTAGGTCAACGATGGTCAGCTACTCTGCTA gave a PBM binding z-score of 3.04.

ATCTCTAGGTAAGACCCAGTTCAGTGAAGAACGC gave a PBM binding z-score of 0.738.

Consider GCTTGTAGATCAAAGTTAAGAAAGACTAAGCTAA, for which the PBM binding z-score was -0.445.

Consider CCTACTGGGCCATTCAGAGGTAATTGATCATATG, for which the PBM binding z-score is 0.3.

In turn, TCAATTAGTTGATTAGGGCAACCGAAACAGCGGA showed a PBM binding z-score of 0.541.

Sequence GCTTGTAGGTCAAGGTTAAGAAAGACTAAGCTAA yielded a PBM binding z-score of 2.91.

Sequence CCGAGTAGGTTATGGTGCATTCAGGCAACGGTGA returned a PBM binding z-score of 0.6.

The sequence ACACGGAGGACAAAGGTCAGAGCTACGCCAGTGA returned a PBM binding z-score of 3.56.

For GCTTATAGGTAATACAAGGTGAAAGTCCGATTGT, the PBM binding z-score is 4.28.

Regarding TGATTGAGGTTATAAGATCAGGGAACGTTGCAAA, the PBM binding z-score was 1.68.

In turn, GTACCAAGGTGAATAGGTCGTTAATGAGTAGGCG gave a PBM binding z-score of 1.7.

The sequence TCTATTAGTTGATTACGGCAACCGAAACAGCGGA yielded a PBM binding z-score of 0.122.

Sequence AGTCAAAGTTCATCTAGATAACGTAAGATATGCT showed a PBM binding z-score of 1.99.

With AGAATGAGGTTACCAAAGATCAGGGCAACGCTTG, the PBM binding z-score came to 3.16.

Regarding TCTAGTTGGTCAGAGGTCACACACTCGAAATGCG, the PBM binding z-score stood at 3.99.

With ATCGAAAGGTCGAGGGTGAGTATACCCACCCGAA, the PBM binding z-score stood at 1.94.

Consider TAGCCTTGGTCATGCGGGCCAGTATAGTGTCGGC, for which the PBM binding z-score was -0.715.

Sequence TATATAGGGTCAAAGGCCAGAGTACGAATGTCGA registered a PBM binding z-score of 3.92.

In turn, ATCTCTTGGTAAAAGTTCAGTGAATCCCGAGGAT showed a PBM binding z-score of 0.75.

Consider GCCACTGGGGCAAAGCAGGTTACCATAAGGTTGG, for which the PBM binding z-score came to 2.79.

The test system of the next assay is THRa homodimer (NR concentration 90 nM). The description is as above. An outline of the steps: as §1
The sequence TCATATAGGTAAAGGTGAAAGCCGAACGATATGA returned a PBM binding z-score of -0.707.

For ATATGTAGGTTACAACCGGGTCATTCAGGCTATG, the PBM binding z-score worked out at 2.16.

Consider CCTAGTCGGTCAAGGTCACACACGCTATAGGTAC, for which the PBM binding z-score was found to be 4.28.

Take CCTACTGGGCCAAAGTCATTGATCAGTCAAAGCA: the PBM binding z-score was -0.645.

Sequence CCTCGGAGGACAACAGGAGGTCAGAACTGCCAGA displayed a PBM binding z-score of 0.726.

GCTCGGAGGTCAAGGTCAGAGCTTTGTCCGTAGA displayed a PBM binding z-score of 2.72.

The sequence ACTAGCAGGCCAAGGGTCACTCAGGATTAGTCCG came in with a PBM binding z-score of 0.0494.

Take ATCGATAGGTCGTGAGGTGAGTATACAGAAAGGC: the PBM binding z-score was 1.33.

As for CAAACTAGGTCAAAGGTCAAAGTCGAGCCAACCA, the PBM binding z-score stood at 1.83.

In the case of CCAGACAGGTGAATGGTAACTCAGTCTGGTACGC, the PBM binding z-score is -0.556.

In turn, TGAATGAGGTTATAAGATCATGGAACGTTGCAAA had a PBM binding z-score of 0.0513.

On to TCTCGGAGGACACGAAGGTCAGAGCATTCCAGAG, for which the PBM binding z-score was determined as 0.91.

For the sequence GCTAGTTGGTCAGTAAAAGGACACACACCGGTCG, the PBM binding z-score amounted to 0.41.

As to TAGCCTAGGTCATCGGGCCAGTATAGTACGCATC, the PBM binding z-score is 1.16.

Consider CGAACTAGATCATTGACAGGACAGTGAATAGTAA, for which the PBM binding z-score amounted to 0.557.

Sequence TCTATTAGTTGATGGGCAACCGACGAGTCCGTTT yielded a PBM binding z-score of 0.00181.

Take CGAACTAGGTCATTGACAGGACAGTCAATAGTAA: the PBM binding z-score is 0.652.

In the case of CGAACAAGGTCAAGGACAGTGAATCTCCGCACGC, the PBM binding z-score was determined as 2.93.

TCTCGGAGGACACGAAAGGTCAGAGCTCGACATC returned a PBM binding z-score of 1.08.

Consider TCTGCTAGGTCAACGATGGTCAGCTACTCTGCTA, for which the PBM binding z-score is 0.776.

Take ATCTCTAGGTAAGACCCAGTTCAGTGAAGAACGC: the PBM binding z-score worked out at 0.878.

Sequence GCTTGTAGATCAAAGTTAAGAAAGACTAAGCTAA gave a PBM binding z-score of -1.4.

Sequence CCTACTGGGCCATTCAGAGGTAATTGATCATATG registered a PBM binding z-score of -0.433.

Consider TCAATTAGTTGATTAGGGCAACCGAAACAGCGGA, for which the PBM binding z-score turned out to be 0.0743.

Turning to GCTTGTAGGTCAAGGTTAAGAAAGACTAAGCTAA, the PBM binding z-score came out at 0.735.

Sequence CCGAGTAGGTTATGGTGCATTCAGGCAACGGTGA came in with a PBM binding z-score of 0.468.

Turning to ACACGGAGGACAAAGGTCAGAGCTACGCCAGTGA, the PBM binding z-score was 0.702.

In turn, GCTTATAGGTAATACAAGGTGAAAGTCCGATTGT displayed a PBM binding z-score of 1.16.

In turn, TGATTGAGGTTATAAGATCAGGGAACGTTGCAAA came in with a PBM binding z-score of 0.31.

In the case of GTACCAAGGTGAATAGGTCGTTAATGAGTAGGCG, the PBM binding z-score was found to be 0.636.

TCTATTAGTTGATTACGGCAACCGAAACAGCGGA showed a PBM binding z-score of 0.312.

With AGTCAAAGTTCATCTAGATAACGTAAGATATGCT, the PBM binding z-score is -0.582.

AGAATGAGGTTACCAAAGATCAGGGCAACGCTTG returned a PBM binding z-score of 1.2.

TCTAGTTGGTCAGAGGTCACACACTCGAAATGCG: the PBM binding z-score was 2.52.

Turning to ATCGAAAGGTCGAGGGTGAGTATACCCACCCGAA, the PBM binding z-score was -0.00779.

In turn, TAGCCTTGGTCATGCGGGCCAGTATAGTGTCGGC registered a PBM binding z-score of -0.902.

TATATAGGGTCAAAGGCCAGAGTACGAATGTCGA: the PBM binding z-score turned out to be 1.41.

Turning to ATCTCTTGGTAAAAGTTCAGTGAATCCCGAGGAT, the PBM binding z-score is 0.436.

With GCCACTGGGGCAAAGCAGGTTACCATAAGGTTGG, the PBM binding z-score is -0.169.
